Holding throughout (experiment): log2 ratio of Biotin-Ahx-Ub-VS probe labelling (fragment/DMSO); higher = less target engagement (more negative = stronger competition), active = hit call of the paper (q ≤ 0.05, log2 ratio ≤ -1)
Details in all cases: compound concentration: 200 uM; treatment time: 3 h

The target in assay [1] is T1, OTUD6B (UniProt Q8N6M0).
T1 sequence (whole entry): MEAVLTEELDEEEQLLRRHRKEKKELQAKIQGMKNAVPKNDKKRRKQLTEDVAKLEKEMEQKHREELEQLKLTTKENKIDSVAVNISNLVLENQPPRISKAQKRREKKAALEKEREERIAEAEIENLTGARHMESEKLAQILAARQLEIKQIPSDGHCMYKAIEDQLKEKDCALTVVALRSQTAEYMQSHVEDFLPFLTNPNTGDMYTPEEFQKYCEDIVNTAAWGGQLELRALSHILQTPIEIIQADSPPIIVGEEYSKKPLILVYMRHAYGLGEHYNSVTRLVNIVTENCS
Put shortly: (§1)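 Using Biotin-Ahx-Ub-VS at 0.5 µM final for 1 h, DUBs were labelled in HEK293T lysate (495 µg per sample) that had first been treated in triplicate with fragment at 200 µM or vehicle for 3 h. NeutrAvidin enrichment, LysC and trypsin digestion and diaPASEF LC-MS/MS followed. Spectronaut label-free quantities were global-median-normalised. Values are average log2 fragment/vehicle ratios by unpaired t-test, using proteins with ≥2 unique peptides.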

The target of assay [2] is T2, OTUD7B (UniProt Q6GQQ9).
T2 sequence (whole entry): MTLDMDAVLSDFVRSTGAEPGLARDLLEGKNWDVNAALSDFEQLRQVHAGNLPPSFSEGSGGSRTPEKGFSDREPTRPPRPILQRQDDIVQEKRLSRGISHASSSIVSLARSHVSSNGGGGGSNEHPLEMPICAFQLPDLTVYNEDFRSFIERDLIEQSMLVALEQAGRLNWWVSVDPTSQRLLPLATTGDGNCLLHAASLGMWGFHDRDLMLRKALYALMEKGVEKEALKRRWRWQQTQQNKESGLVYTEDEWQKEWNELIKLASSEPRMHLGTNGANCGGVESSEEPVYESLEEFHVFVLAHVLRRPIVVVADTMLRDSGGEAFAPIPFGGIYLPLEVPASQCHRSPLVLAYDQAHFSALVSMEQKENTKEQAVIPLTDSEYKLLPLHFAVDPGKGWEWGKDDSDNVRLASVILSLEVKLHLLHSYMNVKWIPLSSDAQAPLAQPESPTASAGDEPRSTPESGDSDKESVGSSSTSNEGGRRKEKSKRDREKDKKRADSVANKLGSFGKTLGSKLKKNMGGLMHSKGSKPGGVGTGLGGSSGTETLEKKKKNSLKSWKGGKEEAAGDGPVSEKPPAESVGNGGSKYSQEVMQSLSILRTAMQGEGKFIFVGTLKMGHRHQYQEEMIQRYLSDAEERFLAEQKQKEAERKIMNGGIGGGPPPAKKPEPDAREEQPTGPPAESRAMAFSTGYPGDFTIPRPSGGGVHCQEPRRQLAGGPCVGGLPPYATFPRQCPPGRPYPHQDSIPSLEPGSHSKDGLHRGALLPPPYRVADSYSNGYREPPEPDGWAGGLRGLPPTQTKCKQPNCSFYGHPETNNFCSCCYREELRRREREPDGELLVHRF
Put shortly:
as §1

Assay [3] concerns the target PRPF8 (UniProt Q6P2Q9). Put shortly: as §1
Assay [4] concerns the target T3, PSMD7 (UniProt P51665).
T3 sequence (whole entry): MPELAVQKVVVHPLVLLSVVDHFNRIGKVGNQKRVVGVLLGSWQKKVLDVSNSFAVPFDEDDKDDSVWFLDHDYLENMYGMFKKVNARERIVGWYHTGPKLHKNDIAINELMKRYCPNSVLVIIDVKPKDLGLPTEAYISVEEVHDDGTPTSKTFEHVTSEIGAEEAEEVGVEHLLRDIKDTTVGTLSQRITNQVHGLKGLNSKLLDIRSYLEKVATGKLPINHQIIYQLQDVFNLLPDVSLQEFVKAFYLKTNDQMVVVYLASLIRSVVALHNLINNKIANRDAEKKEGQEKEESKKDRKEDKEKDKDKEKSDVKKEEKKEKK
Put shortly: as §1

Assay [5] addresses UCHL1 (UniProt P09936). Put shortly: as §1
Assay [6] deals with T4, UCHL3 (UniProt P15374).
T4 sequence (whole entry): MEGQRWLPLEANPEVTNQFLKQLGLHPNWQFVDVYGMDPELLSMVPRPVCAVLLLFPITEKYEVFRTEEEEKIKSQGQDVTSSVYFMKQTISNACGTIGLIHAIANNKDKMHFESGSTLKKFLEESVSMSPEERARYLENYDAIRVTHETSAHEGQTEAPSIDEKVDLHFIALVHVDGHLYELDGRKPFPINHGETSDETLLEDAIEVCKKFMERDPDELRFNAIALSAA
Put shortly:
as §1

Assay [7] concerns the target T5, UCHL5 (UniProt Q9Y5K5).
T5 sequence (whole entry): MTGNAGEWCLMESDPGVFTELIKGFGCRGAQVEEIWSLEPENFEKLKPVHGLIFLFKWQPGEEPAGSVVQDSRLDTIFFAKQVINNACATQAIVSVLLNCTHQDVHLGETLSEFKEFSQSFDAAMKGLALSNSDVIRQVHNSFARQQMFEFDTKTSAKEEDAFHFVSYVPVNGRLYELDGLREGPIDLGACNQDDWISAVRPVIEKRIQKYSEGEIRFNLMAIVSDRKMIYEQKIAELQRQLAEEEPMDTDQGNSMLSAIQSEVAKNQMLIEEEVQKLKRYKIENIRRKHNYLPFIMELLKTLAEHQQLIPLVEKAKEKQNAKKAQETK
Put shortly:
as §1

Assay [8] has as its target USP10 (UniProt Q14694). Put shortly: as §1
The target of assay [9] is T6, USP15 (UniProt Q9Y4E8).
T6 sequence (whole entry): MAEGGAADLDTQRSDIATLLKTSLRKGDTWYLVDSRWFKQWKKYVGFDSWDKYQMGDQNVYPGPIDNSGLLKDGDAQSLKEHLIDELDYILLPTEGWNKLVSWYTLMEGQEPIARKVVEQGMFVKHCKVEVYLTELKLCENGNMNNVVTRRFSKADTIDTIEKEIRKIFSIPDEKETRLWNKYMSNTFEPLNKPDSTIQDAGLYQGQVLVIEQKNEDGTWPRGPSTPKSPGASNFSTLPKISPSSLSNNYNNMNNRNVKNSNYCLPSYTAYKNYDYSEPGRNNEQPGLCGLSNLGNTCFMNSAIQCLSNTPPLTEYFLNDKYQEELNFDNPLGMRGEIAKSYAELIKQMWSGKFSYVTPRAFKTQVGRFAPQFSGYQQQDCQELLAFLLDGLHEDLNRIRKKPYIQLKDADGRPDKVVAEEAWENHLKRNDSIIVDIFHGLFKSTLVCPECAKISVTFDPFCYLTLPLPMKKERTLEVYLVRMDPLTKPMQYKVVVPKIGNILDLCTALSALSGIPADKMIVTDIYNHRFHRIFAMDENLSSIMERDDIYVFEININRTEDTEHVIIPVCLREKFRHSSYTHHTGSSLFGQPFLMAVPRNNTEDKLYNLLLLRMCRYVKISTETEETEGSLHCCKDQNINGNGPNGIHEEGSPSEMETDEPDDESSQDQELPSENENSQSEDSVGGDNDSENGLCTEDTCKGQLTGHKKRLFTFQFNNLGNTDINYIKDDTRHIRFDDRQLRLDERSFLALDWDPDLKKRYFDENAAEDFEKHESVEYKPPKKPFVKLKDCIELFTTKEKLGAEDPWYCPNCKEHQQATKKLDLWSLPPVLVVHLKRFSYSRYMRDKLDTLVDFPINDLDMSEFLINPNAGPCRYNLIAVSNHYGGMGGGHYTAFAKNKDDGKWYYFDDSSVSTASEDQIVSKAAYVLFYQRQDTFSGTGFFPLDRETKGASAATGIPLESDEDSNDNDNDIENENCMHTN
Put shortly: as §1

A number with no mark means an inactive call.

UCHL1, sequence (P09936 whole entry, looked up): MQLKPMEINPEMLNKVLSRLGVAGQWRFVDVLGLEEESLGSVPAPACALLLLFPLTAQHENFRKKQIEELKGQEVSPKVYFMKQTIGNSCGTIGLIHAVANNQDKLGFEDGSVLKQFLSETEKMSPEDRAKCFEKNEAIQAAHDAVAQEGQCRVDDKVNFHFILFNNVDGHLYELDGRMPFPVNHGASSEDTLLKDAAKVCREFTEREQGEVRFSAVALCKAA
USP10, sequence (Q14694 whole entry): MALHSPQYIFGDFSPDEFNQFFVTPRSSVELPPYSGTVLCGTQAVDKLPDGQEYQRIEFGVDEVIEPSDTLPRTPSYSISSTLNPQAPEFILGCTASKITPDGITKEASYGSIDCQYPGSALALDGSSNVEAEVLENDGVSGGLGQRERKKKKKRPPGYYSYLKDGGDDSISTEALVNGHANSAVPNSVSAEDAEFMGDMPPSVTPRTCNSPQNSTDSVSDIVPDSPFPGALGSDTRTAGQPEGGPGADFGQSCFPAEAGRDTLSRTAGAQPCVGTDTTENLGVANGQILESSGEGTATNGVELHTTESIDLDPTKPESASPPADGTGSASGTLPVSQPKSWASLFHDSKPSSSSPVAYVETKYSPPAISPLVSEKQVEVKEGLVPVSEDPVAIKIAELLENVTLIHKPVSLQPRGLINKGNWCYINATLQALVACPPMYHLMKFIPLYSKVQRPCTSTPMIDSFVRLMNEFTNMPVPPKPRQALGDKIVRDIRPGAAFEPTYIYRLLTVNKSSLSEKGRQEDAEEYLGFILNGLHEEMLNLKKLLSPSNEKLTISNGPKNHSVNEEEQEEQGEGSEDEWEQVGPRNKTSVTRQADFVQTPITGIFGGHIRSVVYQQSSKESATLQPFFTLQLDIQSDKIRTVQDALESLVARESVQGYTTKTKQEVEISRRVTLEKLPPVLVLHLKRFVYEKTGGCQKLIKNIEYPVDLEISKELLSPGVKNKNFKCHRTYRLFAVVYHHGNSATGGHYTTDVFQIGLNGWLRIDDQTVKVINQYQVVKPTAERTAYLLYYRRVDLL

On to `COc1ccc(-c2csc(NC(=O)CCl)n2)cc1`, for which the “log2 ratio of Biotin-Ahx-Ub-VS probe labelling” value in assay [1] is -0.417; in assay [2], -0.639; in [3] it was 0.0611; in assay [4], -0.221; in [5] it was -1.27 (active); in [6], -0.274. Besides, the “log2 ratio of Biotin-Ahx-Ub-VS probe labelling” value in [7] was -3.29 (active); in [8], -0.17; in assay [9], -0.394.
